# Compounds without any hit were thinned out: in the full panel of roughly 83,000, 20% have a hit.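 Interpretation: 100, growth as untreated; towards 0, rising growth inhibition; 0, no net growth; 0 to -100, cell death. Compounds scoring below 10 were considered active.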 Values without a mark were called inactive. The source made the active and inactive calls.
# Key:
# Test in all cases: NCI-60 one-dose screen, 48 h (100 = growth as untreated, 0 = no growth, -100 = all killed)
# Details in all cases: 10 µM unless noted
# [1] = system: SK-MEL-2 melanoma
# [2] = system: EKVX NSCLC
# [3] = system: SN12C renal
# [4] = system: UO-31 renal
# [5] = system: TK-10 renal
# [6] = system: ACHN renal
# [7] = system: CAKI-1 renal
# [8] = system: CCRF-CEM leukemia
# [9] = system: MOLT-4 leukemia
# [10] = system: A498 renal
Structure (SMILES),growth [1],growth [2],growth [3],growth [4],growth [5],growth [6],growth [7],growth [8],growth [9],growth [10]
c1ccc2nc(N/N=C3\CCCCC3C3CCCCC3)ccc2c1 (centres undefined),34.6%,33.5%,59.4%,60.9%,72.8%,44.5%,43.4%,7.99% (active),6.97% (active),–
COCCOCCOCCOCCOc1ccc2c(c1)C(=O)c1nc3ncccc3c(=O)n1-2,6.22% (active),10.5%,-93% (active),-7.56% (active),-77.4% (active),-19.5% (active),–,5.42% (active),-28.7% (active),-100% (active)
O=[N+]([O-])c1ccc2[nH]cc(-c3c4ccccc4cc4[nH]c5ccc([N+](=O)[O-])cc5c34)c2c1,2.23% (active),39.4%,36.7%,13.2%,58.7%,15.4%,25.3%,7.25% (active),6.8% (active),–
c1ccc(-c2nc(Nc3nccnn3)c3ccccc3n2)cc1,112%,88.4%,96.7%,89.8%,155%,103%,84.9%,93.2%,100%,–
CC1CN(/N=C/c2ccc([N+](=O)[O-])o2)C(=N)O1 (centres undefined),123%,104%,91%,73.9%,105%,92.9%,96.4%,112%,107%,–
COc1ccc2c3c(ccc2c1)C(=O)/C(=C\O)CC3,99.8%,78.5%,100%,96.6%,93.4%,102%,105%,72.4%,88.4%,–
C[C@H]1O[C@@H](O[C@H]2[C@@H](O)C[C@H](O[C@H]3[C@@H](O)C[C@H](O[C@H]4CC[C@]5(C)C6C[C@@H](O)[C@]7(C)[C@@H](C8=CC(=O)OC8)CC[C@]7(O)C6CC[C@@H]5C4)O[C@@H]3C)O[C@@H]2C)C[C@H](O)[C@@H]1O (some centres undefined),-72.8% (active),-100% (active),-61.7% (active),-82.4% (active),–,-75.8% (active),-100% (active),-56.6% (active),-33.7% (active),-33% (active)
CC12CCC3C(=CCc4cc(O)ccc43)C1CCC2=O (centres undefined),119%,72.3%,97.5%,76%,–,93.1%,92.6%,95.5%,85.4%,102%
CCSCC1CC(O)(c2ccccc2)C(c2ccccc2)C(c2ccc(Cl)cc2)O1 (centres undefined),16.9%,-4.64% (active),-49.9% (active),11.9%,–,22.8%,-51.3% (active),13.3%,–,-13.3% (active)
CC(NC(N)=S)c1ccccc1 (centres undefined),120%,103%,98.3%,93.2%,99%,–,104%,129%,98.8%,98.1%

# From PubChem BioAssay (NCI)
